Assay outcomes (PubChem BioAssay)
This is a sample that favours compounds with a hit; in the whole collection about 2.8% have one here.
POLH inh: DNA polymerase eta (human) inhibition | Q9Y253 | recombinant Pol eta, fluorescent DNA replication assay | Potency, µM (titrated, usually from 114 µM), hits mostly inhibitors | 1.2% of 390,000 active | AID 588591
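Pol eta at 10 nM preincubated with compounds 15 min at room temperature; reaction started with fluorescent substrate (50 nM final) and read kinetically at 0 and 10 min.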
POLB inh: DNA polymerase beta (human) inhibition. Pol beta primer extension/strand displacement, fluorescence kinetic. Potency, µM (highest dose often 114 µM), actives largely listed as inhibitors. 1.3% of 340,000 active
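Pol beta (10 nM) and compounds were preincubated 15 min at room temperature, then 50 nM substrate (final) started primer extension/strand displacement. Reads were taken at 0 and 10 min; concentration-response data were fitted to a four-parameter Hill equation.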
POLK inh: inhibitors of human DNA polymerase kappa; 0.53% of 400,000 active; Q9UBT6; Potency, µM (titrated, usually from 107 µM), usual class: inhibitors; purified Pol kappa, fluorescent DNA synthesis assay, 10 min; AID 588579
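Here, compound and 10 nM enzyme are combined for 15 min at room temperature; adding 50 nM substrate (final) starts DNA synthesis, tracked by fluorescence at 0 and 10 min against buffer-only wells.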
PI5P4Ka inh: inhibitors of human PI5P4K alpha; P48426; PI5P4Kalpha enzyme, ADP-Glo luminescence, 60 min; stronger effect = lower value; max response, %; 1.2% of 330,000 active; AID 652105; active = max response of -50% or lower; inconclusive = between -30% and -50%; inactive = -30% or higher; also: value at the top dose of about 77 µM
Target sequence (P48426 whole entry, looked up): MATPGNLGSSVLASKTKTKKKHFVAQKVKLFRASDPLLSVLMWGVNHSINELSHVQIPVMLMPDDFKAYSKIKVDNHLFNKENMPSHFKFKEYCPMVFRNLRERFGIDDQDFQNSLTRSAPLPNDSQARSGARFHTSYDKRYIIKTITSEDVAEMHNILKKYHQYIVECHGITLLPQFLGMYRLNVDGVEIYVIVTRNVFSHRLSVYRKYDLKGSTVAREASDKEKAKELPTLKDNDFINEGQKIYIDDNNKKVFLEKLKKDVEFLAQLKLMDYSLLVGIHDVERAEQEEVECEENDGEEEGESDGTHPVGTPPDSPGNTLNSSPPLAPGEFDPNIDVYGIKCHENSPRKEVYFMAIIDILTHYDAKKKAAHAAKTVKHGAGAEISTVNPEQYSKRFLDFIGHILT
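PI5P4Kalpha ADP-Glo assay; 5 microM ATP final; 60 min RT reaction; HEPES pH 7.4/EGTA/CHAPS, 5% DMSO; controls lacking substrate or enzyme; luminescent end-point.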
WRN inhibitor: blocks human WRN helicase; Q14191; WRN helicase unwinding, fluorescent forked duplex, kinetic; Potency, µM (series often up to 114 µM), usual class: inhibitors; 0.46% of 360,000 active; AID 651768; also: nearly all actives have a fitted effect of over 55% in size
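WRN at 20 nM final was preincubated with compound for 15 min at room temperature; reaction started with 100 nM forked duplex oligonucleotide carrying fluorophore and quencher plus 2 mM ATP (final). Unwinding followed kinetically by red fluorescence (ex 525/em 598 nm).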
Pol iota inh: blocks human DNA polymerase iota activity | Q9UNA4 | Pol iota fluorescent replication assay, 10 min | Potency, µM (series often up to 115 µM), hits mostly inhibitors | 1% of 390,000 active
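Fluorescent replication assay read twice, at 0 min and 10 min after adding 50 nM (final) substrate. Enzyme (10 nM) and compounds were first incubated 15 min at room temperature; enzyme-free buffer wells were negative controls.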
PGK validate: TbPGK inhibition, hit validation | TbPGK coupled GAPDH assay, Kinase-Glo luminescence | shares compounds with POLK inh | Potency, µM (titrated, usually from 57.5 µM), usual class: inhibitors | 79% of 500 active; also: nearly all actives have a fitted effect of over 65% in size
Pol iota confirm: Confirm cherry-picked inhibitors of human polymerase iota; shares compounds with POLK inh; Pol iota primer extension, TAMRA/BHQ fluorescence; Potency, µM, actives largely listed as inhibitors; 77% of 1,500 active; AID 720496
Hits are given with their value; - = inactive; ? = inconclusive; . = no result shown; [ ] = another dose, or the depositor's remark. Unless noted, calls follow the shape of the dose curve; as a rule, active = well fitted curve in the direction sought with a large enough effect; inconclusive = small, poorly fitted or top-dose-only effect, or another doubt; inactive = no such curve, though single readings can be large; an effect the other way counts as inactive or inconclusive.

SMILES	POLH inh	POLB inh	POLK inh	PI5P4Ka inh	WRN inhibitor	Pol iota inh	PGK validate	others
COc1ccc(NC(=O)CN(C)C(=O)CCC(=O)c2ccc(C)cc2)cc1	-	.	-	-	-	-	.
NS(=O)(=O)c1ccc(NC(=O)/C=C/c2ccco2)cc1	20µM	25µM	50µM	-63	?	18µM	8.2µM
O=C(N/N=C/c1cccnc1)c1cc(O)c(O)c(O)c1	-	?	?	-	?	?	.	Pol iota confirm=24
Clc1cccc(Nc2nc(-c3ccncc3)cs2)c1	-	-	-	-	-	-	.
CN(C)c1ccc(N/C=C/C(=O)c2ccco2)cc1	-	?	-	?	-	?	10.3µM
Cc1cccc(Cn2cccc2CNS(=O)(=O)c2ccc(C)c(C)c2)c1	-	-	-	.	.	-	.
CCOc1ccccc1CNC(=O)C1CCN(S(=O)(=O)c2cccc3nonc23)CC1	-	-	-	.	.	-	.
CCc1nnc(SCC(=O)Nc2ccc(Cl)cc2F)c2cc3occc3n12	-	-	-	.	.	-	.
O=C(O)CC/C(=C\c1ccc(N2CCCC2)c([N+](=O)[O-])c1)c1nc2ccccc2s1	56.2µM	-	?	-	?	?	.	Pol iota confirm=75.2
OCCN1CCN(c2ncnc3c2c(-c2ccccc2)cn3-c2ccc(F)cc2)CC1	-	-	-	-	-	-	.
CNCc1ccccc1Sc1ccc(O)c(O)c1	-	?	79.4µM	?	?	28.2µM	.	Pol iota confirm=75.2
CC(C)C(=O)Nc1ccc(/C=C2\C=Cc3ccccc32)cc1	.	.	-	.	.	-	.
CCOc1ccc(/C=C/c2[nH]c(=O)[nH]c(=O)c2[N+](=O)[O-])cc1	?	-	-	?	-	-	.
C=C(CN(C)C)C(=O)c1cc(OC)c(OC)cc1OC	-	.	-	-	?	-	.
CCOc1ccc(NC(=O)CN(C)C(=O)c2csc3c2CCCC3)cc1OCC	-	.	-	-	-	-	.
CC(C)=CCc1c(O)ccc2c1OC(c1ccc(O)c(O)c1)CC2=O (stereo not drawn)	-	?	-	?	-	-	.
O=C(Nc1ccccn1)c1cc2ccccc2o1	-	-	-	.	-	-	16µM
O=C(O)C1Nc2c(O)cccc2C2C=CCC12 (stereo not drawn)	1.3µM	1.6µM	10µM	-81	11µM	?	3.3µM
CN(C)c1ccc(/C=N/NC(=O)c2ccccn2)cc1	-	?	-	-	-	-	?
Fc1ccccc1Nc1nc2ccccc2o1	-	-	-	-	-	-	18.3µM
CCCCNS(=O)(=O)c1ccc2nc(NC(=O)c3cccnc3)sc2c1	50.1µM	-	-	.	.	-	?
COc1cc(-c2ccc3oc(-c4ccsc4)cc(=O)c3c2)cc(OC)c1OC	-	.	-	-	-	-	.
CCOC(=O)c1c(C)n(-c2ccc(C)cc2)c2c(C(C(C)=O)C(=O)O)c(Br)c(O)c(O)c12 (stereo not drawn)	-	-	-	-	-	-	.
CC(C)(C)NC(=O)CSc1nnc(-c2ccccc2)c(-c2ccccc2)n1	-	-	-	-	-	-	.
Cc1ccc(OCC(=O)N(C)CC(=O)NCc2ccco2)c(Br)c1	14µM	.	79µM	?	?	?	21µM
SMILES	POLH inh	POLB inh	POLK inh	PI5P4Ka inh	WRN inhibitor	Pol iota inh	PGK validate	others
COc1ccc(OC)c(NC(=O)Cn2c(=O)cc(-c3ccccc3)c3c(C)nn(C)c32)c1	?	?	-	.	.	-	.	Pol iota confirm=47
O=C(c1ccccc1)c1ccc(O)c(O)c1O	8.91µM	.	22.4µM	-90.9	28.2µM	28.2µM	5.8µM
COc1ccc(-c2nn(C)c3sc(C(=O)NCCN(C)C)cc23)cc1OC	?	31.6µM	?	-	?	17.8µM	.	Pol iota confirm=?
O=C(O)c1nccnc1C(=O)Nc1ccccc1-c1ccccc1	-	-	-	-	-	-	.
CC(C)CCn1c(=O)c2ccccc2n2c(CCC(=O)NCC3CCCO3)nnc12 (stereo not drawn)	-	-	-	-	-	-	.
COc1cccc2c(C)nc(Nc3nc(CSc4nnc(C)s4)cc(=O)[nH]3)nc12	-	-	-	-	-	?	.	Pol iota confirm=?
O=C(Nc1ccc(-c2nc3ccccc3[nH]2)cc1)c1ccc(C(F)(F)F)cc1	.	.	.	.	.	.	.	Pol iota confirm=?
Cc1cc(C)c2c(n1)sc1c(O)cc(=O)[nH]c12	79.4µM	?	79.4µM	.	?	?	.	Pol iota confirm=47.4
C=CCn1c(SCc2nc3sc(C(=O)O)c(C)c3c(=O)[nH]2)nnc1-c1ccc(F)cc1	?	-	-	?	-	-	.
Cc1occc1C(=O)O/N=C(\N)c1ccccc1	-	-	-	?	-	-	18µM
CC1CCN(S(=O)(=O)c2ccc(NC(=O)c3ccco3)cc2)CC1	-	-	-	-	-	-	.
COc1ccc(-c2csc(NC3OC(=O)c4c3ccc(OC)c4OC)n2)cc1OC (stereo not drawn)	-	-	-	-	-	-	.
CSc1ccc(/C=C/c2nc3ccccc3n2S(=O)(=O)c2ccc(F)c(C)c2)cc1	-	-	-	.	.	-	10.3µM
O=C(NCCS(=O)(=O)N1CCN(c2ccc(F)cc2)CC1)C12CC3CC(CC(C3)C1)C2	-	.	-	-	-	-	.
O=S(=O)(c1ccc(NCCOc2ccccc2)nc1)N1CCCC1	-	.	-	-	-	-	.
COc1cc2c(ccc3cc(OC)c(OC)c(O)c32)cc1O	3.2µM	1.4µM	7.9µM	-106	18µM	?	1.5µM
Cc1ccc(NC(=O)CN2C(=O)S/C(=C\c3cccn3-c3cccc(C(=O)O)c3)C2=O)c(C)c1	3.5µM	10µM	?	?	?	?	9.2µM
Cc1ccccc1C(=O)O/N=C(\N)c1ccccc1	-	-	-	-	-	-	15µM
Cc1ccc(C(=O)O/N=C(\N)c2ccccn2)c(C)c1	-	-	-	-57	-	-	7.3µM
CC(=O)Nc1sc2c(c1-c1nc3ccccc3s1)CCN(C)C2	.	.	.	.	.	.	.	Pol iota confirm=37.7
O=c1c(OC2OC(CO)C(O)C(O)C2O)c(-c2ccc(O)c(O)c2)oc2cc(O)cc(O)c12 (stereo not drawn)	?	-	17.8µM	-	-[11.6 µM]	25.1µM	?
N/C(=N\OC(=O)c1ccc(Cl)cc1)c1ccccn1	-	-	-	.	-	-	15µM
O=C(O)CCCNC(=O)/C=C/c1ccco1	3.98µM	2.82µM	50.1µM	-	-	?	?
O=C(NCc1cccc(C(F)(F)F)c1)c1csc([C@@H]2C[C@H](O)[C@@H](CO)O2)n1	.	.	.	-	-	.	.
